Sampled rows, rich in hits. Any-hit rate of the full collection: about 27%.
sEH inhibitor – soluble epoxide hydrolase (human) inhibition | P34913 | recombinant human sEH enzymatic activity assay | inhibition, % at 2 µM | 91,000 tested, 0.34% active; in the data active = inhibition above about 80%
Target sequence (P34913 whole entry, looked up): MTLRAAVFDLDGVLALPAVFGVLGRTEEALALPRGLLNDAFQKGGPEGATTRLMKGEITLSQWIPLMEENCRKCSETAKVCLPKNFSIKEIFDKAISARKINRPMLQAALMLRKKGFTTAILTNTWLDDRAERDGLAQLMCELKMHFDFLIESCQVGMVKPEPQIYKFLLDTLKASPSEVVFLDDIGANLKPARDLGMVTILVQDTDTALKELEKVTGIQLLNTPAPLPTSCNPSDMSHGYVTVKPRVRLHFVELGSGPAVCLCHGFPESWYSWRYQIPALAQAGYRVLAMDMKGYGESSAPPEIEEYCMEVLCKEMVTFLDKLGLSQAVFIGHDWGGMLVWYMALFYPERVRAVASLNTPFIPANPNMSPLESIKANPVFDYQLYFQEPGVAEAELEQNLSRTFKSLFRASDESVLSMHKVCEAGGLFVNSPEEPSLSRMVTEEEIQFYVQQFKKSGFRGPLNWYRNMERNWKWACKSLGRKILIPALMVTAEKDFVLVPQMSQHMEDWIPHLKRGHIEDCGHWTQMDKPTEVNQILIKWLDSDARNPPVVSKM
CYP2C19 act – increases human CYP2C19 enzyme activity; recombinant CYP2C19, luciferin-H EGE luminescence; active compounds read high; 0 = fully inhibited enzyme, 1 = untreated enzyme; activation factor at 5 µM; 96,000 tested, under 10 active; AID 1025;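 active = activation factor of at least 2 at 5 µM in the primary screen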;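 note: 0 = wells with 2.5 mM tranylcypromine and 1 = vehicle-only wells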
CYP2C9 inhib – blocks human cytochrome P450 2C9. P11712. CYP2C9 Supersomes, luciferin-H conversion, luminescence. inhibition, % at 5 µM. 96,000 tested, 20% active. AID 777;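 active = blocking of liver enzyme CYP2C9 beyond about 50% at 5 µM, limit read from the data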
CYP2C9 activ – increases human cytochrome P450 2C9 activity | 96,000 tested, 1.4% active | activation factor at 5 µM | AID 1024 | recombinant CYP2C9, luciferin-H conversion, luminescence; active compounds read high; factor 1 = untreated enzyme, 0 = blocked;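 active = activation factor of 2 or more for CYP2C9 at a 5 µM dose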;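 note: 0 = sulfaphenazole-blocked wells and 1 = vehicle-only wells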
CYP2C19 inhib – blocks human cytochrome P450 2C19. P33261. CYP2C19 Supersomes, luciferin-H EGE luminescence, 30 min. inhibition, % at 5 µM. 96,000 tested, 21% active. AID 778;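 active = CYP2C19 inhibition above a set limit at 5 µM in the primary screen, cut at about 50% in these data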;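 note: plate controls were negative control wells for no effect and 2.5 mM tranylcypromine positive control for full effect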
sEH act – activators of human soluble epoxide hydrolase; purified human sEH enzymatic activity, activator screen; activation, % at 2 µM; 91,000 tested, 0.04% active; AID 717; in the data active = activation above about 37%
Starred values were filed as active, the others as inactive; . = no result given.

SMILES	sEH inhibitor	CYP2C19 act	CYP2C9 inhib	CYP2C9 activ	CYP2C19 inhib	sEH act
CS(=O)(=O)c1cc([N+](=O)[O-])c(Sc2nc3ccccc3[nH]2)c([N+](=O)[O-])c1	-24.7	0.3	12.2	0.9	68.8*	22.2
Cc1cccc(NC(=O)CCN2CCOCC2)c1	.	1.1	-37.0	1.4	-7.7	.
CCOC(=O)C1CCCN(CC(=O)Nc2c(C(=O)OC)[nH]c3ccc(C)cc23)C1 (centres undefined)	-7.5	0.6	59.6*	0.4	43.4	7.2
CN(C)C(=O)c1ccc(COc2ccccc2Br)o1	8.8	0.2	26.4	0.7	83.0*	-3.9
CCOC(=O)C1CCCN(S(=O)(=O)c2cc(Br)cc3c2N(C(=O)C2CC2)CC3)C1 (centres undefined)	.	0.6	-192.9	2.9*	38.3	.
O=C(NCCN1CCN(c2ccccc2)CC1)C1CCN(S(=O)(=O)c2cccc3nonc23)CC1	17.7	0.5	-14.2	1.1	52.2*	-19.5
O=C(c1ccccc1S(=O)(=O)NCc1ccccc1)N1CCCC1	10.2	0.1	66.1*	0.3	89.8*	-6.3
CCOC(=O)c1ccc(N2CC(O)=C(c3nc4ccccc4c(=O)[nH]3)C2=N)cc1	-2.1	0.6	-42.3	1.4	41.4	5.5
COc1ccccc1CN(CC(=O)NCC1CCCO1)C(=O)CNS(=O)(=O)c1ccc(C)cc1 (centres undefined)	-2.0	0.8	25.4	0.7	16.1	1.5
NC(=O)NC(Cc1ccccc1)C(=O)NCC1(N2CCCCC2)CCCCC1 (centres undefined)	5.0	1.2	-5.0	1.1	-18.2	-3.7
CCN=C(Nc1ccc2c(c1)OCO2)SC1CC(=O)N(c2ccccc2F)C1=O (centres undefined)	-5.6	0.5	100.0*	0	47.2	5.3
CCC(C)(C)n1nnnc1C(c1cc(OC)ccc1OC)N1CCC(C(N)=O)CC1 (centres undefined)	-6.5	.	.	.	.	6.4
COc1ccc2nc3oc(C(=O)NCc4cccs4)cc3cc2c1	-16.2	0.5	26.4	0.7	46.7	13.5
CC1(C)Cc2noc(N)c2C(C)(C)N1OC(=O)c1ccco1	8.4	.	.	.	.	-9.1
CCCNc1nc(NCC)nc(OC)n1	9.9	1	-31.4	1.3	2.7	-8.4
O=c1cc(CSc2nnc(-c3cccs3)n2Cc2ccccc2)nc2sc3ccccc3n12	.	0.1	95.4*	0	93.0*	.
Cc1[nH]n(-c2ccccc2)c(=O)c1N=Nc1nccs1	0.0	0.9	57.7*	0.4	7.2	0.8
CC(=O)Nc1ccc(NC(=O)C(C)OC(=O)CN(C)S(=O)(=O)c2ccc(Cl)cc2)cc1 (centres undefined)	-20.3	0.2	60.3*	0.4	75.3*	18.2
c1ccc2c(c1)oc1c(Nc3ccc(CN4CCOCC4)cc3)ncnc12	7.2	0.4	17.1	0.8	59.8*	-7.1
Cc1ccc(N(Cc2ccccc2F)S(C)(=O)=O)cc1C	-9.8	0	73.2*	0.3	97.8*	8.7
Cc1nc2c(nnn2Cc2ccccc2)c(=O)n1-c1ccccc1	9.4	0.8	-2.9	1	17.4	-11.2
Cc1sc(NC(=O)c2ccco2)c(CN2CCC(C)CC2)c1C	-12.9	0.6	27.2	0.7	35.9	15.0
Cc1cc2c(c(=O)n1CCCn1ccnc1)C(c1ccco1)C(C#N)=C(N)O2 (centres undefined)	1.3	0.2	100.4*	0	76.4*	0.4
O=C1c2ccccc2C(=O)N1CC(O)Cn1nnc2ccccc21 (centres undefined)	7.8	0.4	34.2	0.7	58.9*	-9.1
O=C(COC(=O)CSc1nnc(-c2ccc(Cl)cc2)o1)NCc1ccc2c(c1)OCO2	-7.7	1	-20.7	1.2	-3.9	5.0
SMILES	sEH inhibitor	CYP2C19 act	CYP2C9 inhib	CYP2C9 activ	CYP2C19 inhib	sEH act
O=C(NC1CCCC1)c1cccc(S(=O)(=O)N2CCCCC2)c1	32.8	0.9	24.2	0.8	8.2	-30.8
CN(CCNC(=O)c1cccc(N2CCCC2=O)c1)Cc1ccccc1	5.0	0.8	20.5	0.8	17.9	-3.6
COc1cccc(CN2CCN(C(=O)c3cccc(F)c3)CC2)c1	3.2	.	.	.	.	-5.6
CCCN(CCC)C(=O)c1ccc2c(c1)OCO2	5.6	.	.	.	.	-8.8
CCn1c(=O)c(NC(=O)c2ccccc2)c2n(c1=S)CCCCC2	10.3	0.7	54.5*	0.5	32.4	-9.6
CNC(=O)CSc1nnc(COc2ccc(Cl)cc2)n1CCOC	1.9	0.9	22.3	0.8	7.7	-2.3
Cn1nc(-c2ccccc2)c(C(O)c2ccc(Cl)cc2)c1Cl (centres undefined)	.	0	88.5*	0.1	95.2*	.
CC1OC(Nc2ccc(OC(F)(F)F)cc2)C(O)C(O)C1O (centres undefined)	4.0	1	-3.7	1	-3.0	-0.1
CCCCS(=O)(=O)NC1=NCN(CCOC(=O)c2ccccc2)CN1	0.2	.	.	.	.	4.2
Cc1ccc(-c2nc3ccccc3s2)cc1S(=O)(=O)N1CCCC1	-5.4	0.3	93.4*	0.1	69.2*	5.0
CCOC(=O)c1sc(NC(=O)c2ccccc2)cc1C	61.8	0.8	27.5	0.7	23.8	-61.2
CC(C)(C)c1nnc2sc(SCC(=O)c3ccccc3)nn2c1=O	11.4	0.6	88.4*	0.1	36.5	-8.9
O=C(Nc1ccc(F)cc1)C1CCC(N2C(=O)c3ccccc3C2=O)CC1 (centres undefined)	-3.4	0.2	51.2*	0.5	78.4*	4.8
N#Cc1ccc(-c2ccc(F)cc2)nc1SCC(=O)Nc1sc2c(c1C#N)CCC2	6.3	1.1	-2.6	1	-10.9	-5.5
COc1ccc(NC(=O)C2CCN(S(=O)(=O)c3c(C)noc3C)CC2)cc1Cl	25.3	0.2	68.3*	0.3	78.1*	-25.6
CCCc1cc(=O)[nH]c(-n2[nH]c3c(c2=O)CCCC3)n1	1.3	0.9	20.3	0.8	10.3	-0.2
CCOC(=O)C1CCN(C(=O)COc2ccc(Cl)cc2)CC1	4.1	0.6	9.2	0.9	43.6	-0.8
O=C(OCc1nnc(-c2ccccc2)o1)C1CCN(S(=O)(=O)c2cccs2)CC1	-11.8	0.6	79.0*	0.2	38.3	15.6
O=S(=O)(c1ccc(Cl)cc1)N1CCCC1c1nc(-c2ccc(Cl)cc2)no1 (centres undefined)	-7.0	.	.	.	.	9.6
COc1cc(S(=O)(=O)N2CCC(C(N)=O)CC2)c(C)cc1C	4.0	0.3	-199.5	3*	68.9*	-4.4
O=C(NCc1ccco1)/C(=C/c1cccnc1)NC(=O)c1cccc(Br)c1	13.7	1	-1.3	1	-3.5	-11.7
O=C(Oc1ccc2ccccc2c1Cl)N1CCCC1	.	0.2	31.3	0.7	75.1*	.
